Assay results from PubChem BioAssay (Tox21).
Where “and” joins values, the source holds several entries; their conditions need not be identical. Identical values can stand only once. Records with an inconclusive call do not appear. Entries that show only a call come without a potency. Some compounds were tested as several samples or in several runs, with calls that do not always agree. Calls of active or inactive are those of the source. Unless noted, calls come from the whole dose curve; as a rule, active = well fitted curve in the direction sought with a large enough effect in the repeat runs; inconclusive = weak or mixed curves; inactive = no such curve, though single readings can be large; an effect the other way counts as inactive or inconclusive.

Tests used:
[1] = qHTS assay to identify small molecule agonists of the hypoxia (HIF-1) signaling pathway - cell viability counter screen (AID 1224844; calls by dose curve; note: nearly all actives have a fitted effect of over 50% in size)
In short: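 Same wells as the HIF-1 reporter screen; ME-180 cells carrying HRE-bla, 17 hr treatment at 37C; CellTiter-Glo luminescence read after 30 min at room temperature.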

[2] = qHTS assay to identify small molecule agonists of the hypoxia (HIF-1) signaling pathway (AID 1224846; active = well fitted activation curve with a large enough effect in the signal ratio in the repeat runs, not every such curve was filed as active; the % refers to the signal ratio)
In short: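 In ME-180 cells bearing an HRE-bla construct, 17 h treatment with DMSO-dissolved compounds at 37C was followed by CCF4-AM loading to quantify reporter induction.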

[3] = qHTS assay to identify small molecule agonists of H2AX - cell viability counter screen (AID 1224847; calls by dose curve; note: nearly all actives have a fitted effect of over 30% in size; note: potency is the fitted concentration of half-maximal effect)
In short: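 Compounds tested at 15 concentrations were incubated 3 hr at 37C with wild-type CHO-K1 cells; cellular ATP-based luminescence (CellTiter-Glo) indicated viability.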

[4] = qHTS RealTime-Glo MT Cell Viability Assay in HepG2 cells - 24 hour (AID 1224867); note: nearly all actives have a fitted effect of over 50% in size
In short: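 HepG2 cells (600/well) were dispensed with RealTime-Glo reagents, incubated 5 h at 37 °C, then treated with compounds in DMSO for up to 40 h. Nonlytic NanoLuc luminescence reflecting viable cells was read at each stated time point.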

[5] = qHTS RealTime-Glo MT Cell Viability Assay in HEK293 cells - 32 hour (AID 1224868); note: nearly all actives have a fitted effect of over 50% in size; note: potency is the fitted concentration of half-maximal effect
In short: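 HEK293 cells seeded with NanoLuc/prosubstrate reagent, rested 5 h at 37 C, then dosed and kept at 37 C up to 40 h. Nonlytic real-time luminescence from viable cells read at 0, 8, 16, 24, 32 and 40 h.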

[6] = A CellTox Green Cytotoxicity Assay to monitor cytotoxicity in HEK293 cells - 0 hour (AID 1224869); note: nearly all actives have a fitted effect of over 50% in size
In short: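 Homogeneous no-lysis format: HEK293 cell suspension mixed with CellTox Green reagent, seeded, incubated 5 h at 37 C/5% CO2, then dosed by pintool with compound in DMSO.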

[7] = qHTS RealTime-Glo MT Cell Viability Assay in HepG2 cells - 40 hour (AID 1224870); note: nearly all actives have a fitted effect of over 50% in size
In short: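 HepG2 cells (600/well) mixed with RealTime-Glo MT reagent, settled 5 h at 37 C/5% CO2 before compound addition. Nonlytic NanoLuc luminescence from viable-cell prosubstrate reduction read repeatedly during 40 h treatment at 37 C.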

[8] = qHTS assay to identify small molecule antagonists of the estrogen related receptor (ERR) signaling pathway from Tox21 library (AID 1224848); note: nearly all actives have a fitted effect of over 50% in size; note: potency is the fitted concentration of half-maximal effect
In short: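 Compounds dissolved in DMSO are pin-transferred onto ERR reporter cells (2,000 per well) that have settled for 6 h at 37 C. Plates then incubate 18 h at 37 C before ONE-Glo luciferase reagent and a luminescence read 30 min later.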

| Structure (SMILES) | Potency [1] | outcome [2] | Potency [3] | Potency [4] | Potency [5] | Potency [6] | Potency [7] | Potency [8] |
| --- | --- | --- | --- | --- | --- | --- | --- | --- |
| CC1(C)C(=O)N(Cl)C(=O)N1Cl | inactive | inactive | inactive | inactive | inactive | inactive | inactive | – |
| CC(=O)c1nccs1 | inactive | inactive | inactive | inactive | inactive | inactive | inactive | – |
| O=[N+]([O-])c1ccccc1C(F)(F)F | inactive | inactive | inactive | inactive | inactive | inactive | inactive | inactive |
| Cc1ccncc1 | inactive | inactive | inactive | inactive | inactive | inactive | inactive | – |
| Cc1ncc(CO)c(CO)c1O | inactive | – | inactive | inactive | inactive | inactive | inactive | – |
| O=C(c1ccccc1)c1ccc(O)c(O)c1O | – | inactive | inactive | inactive | inactive | inactive | inactive | inactive |
| OCC(O)CS (stereo not drawn) | inactive | inactive | inactive | inactive | inactive | inactive | inactive | – |
| Nc1cccc(N)n1 | inactive | inactive | inactive | inactive | inactive | inactive | inactive | – |
| CCCCCCCC(=O)O | inactive | inactive | inactive | inactive | inactive | inactive | inactive | – |
| COc1cc(NC(=O)CC(C)=O)c(OC)cc1Cl | inactive | inactive | inactive | inactive | inactive and 11 µM (active) | inactive | inactive | inactive |
| CN1Cc2c(N)cccc2C(c2ccccc2)C1 (stereo not drawn) | inactive | – | inactive | inactive | inactive | inactive | inactive | – |
| O=c1c(O)c(-c2ccc(O)c(O)c2)oc2cc(O)cc(O)c12 | inactive | – | – | inactive | inactive | inactive | inactive | – |
| Cc1nnc(NS(=O)(=O)c2ccc(N)cc2)s1 | inactive | – | inactive | inactive | inactive | inactive | inactive | – |
| NC(N)=S | inactive | inactive | inactive | inactive | inactive | inactive | inactive | – |
| c1cnc2c(c1)ccc1cccnc12 | inactive | – | 80.8 µM (active) and inactive | inactive | 3.5 µM (active) and 7.76 µM (active) | inactive | inactive | 1.23 µM (active) and 1.09 µM (active) and 1.54 µM (active) |
| COc1ccc2cc3[n+](cc2c1OC)CCc1cc2c(cc1-3)OCO2 | inactive | inactive | inactive | inactive | 4.93 µM (active) and 10.7 µM (active) | inactive | inactive | 976 nM (active) and 3.35 µM (active) |
| CC(=O)OC(C)(C)C1CC=C(C)CC1 (stereo not drawn) | inactive | inactive | inactive | inactive | inactive | inactive | inactive | inactive |

| Structure (SMILES) | Potency [1] | outcome [2] | Potency [3] | Potency [4] | Potency [5] | Potency [6] | Potency [7] | Potency [8] |
| --- | --- | --- | --- | --- | --- | --- | --- | --- |
| CCCCCCC(=O)O | inactive | inactive | inactive | inactive | inactive | inactive | inactive | inactive |
| CC/C(C)=N/O | inactive | inactive | inactive | inactive | inactive | inactive | inactive | – |
| CCCCCCCCC(=O)O | inactive | inactive | inactive | inactive | inactive | inactive | inactive | – |
| CCCCC(=O)O | inactive | inactive | inactive | inactive | inactive | inactive | inactive | – |
| CCCCCNCCCCC | inactive | inactive | inactive | inactive | inactive | inactive | inactive | – |
| Oc1ccc(Cc2ccccc2O)cc1 | inactive | inactive | inactive | inactive | 19.7 µM (active) | inactive | inactive | – |
| Brc1ccc(Oc2ccc(Br)cc2)cc1 | inactive | inactive | inactive | inactive | inactive | inactive | inactive | – |
| Cc1ccc(Cl)cc1 | inactive | inactive | inactive | inactive | inactive | inactive | inactive | – |
| OCc1ccc(Cl)cc1Cl | inactive | inactive | inactive | inactive | inactive | inactive | inactive | – |
| COc1ccc(N)c(OC)c1 | inactive | inactive | inactive | inactive | inactive | inactive | inactive | – |
| O=C1C(N(CO)C(=O)NCO)N(CO)C(=O)N1CO (stereo not drawn) | inactive | inactive | inactive | inactive | inactive | inactive | inactive | – |
| CCn1cc(C(=O)O)c(=O)c2cc3c(cc21)OCO3 | inactive | – | inactive | inactive | inactive | inactive | inactive | – |
| N[C@@H](Cc1cc(I)c(Oc2ccc(O)c(I)c2)c(I)c1)C(=O)O | inactive | inactive | inactive | inactive | inactive | inactive | inactive | – |
| C=C(CC(=O)O)C(=O)O | inactive | – | inactive | inactive | inactive | inactive | inactive | – |
| CC(=O)OC/C=C(\C)CCC=C(C)C | inactive | inactive | inactive | inactive | inactive | inactive | inactive | – |
| CCN(CC)CCNC(=O)c1ccc(N)cc1 | inactive | – | inactive | inactive | inactive | inactive | inactive | – |
